CHX counter: Cycloheximide Counterscreen for Small Molecule Inhibitors of Shiga Toxin. AID 2314, 2010. max response, %. cell reporter, cycloheximide protein synthesis inhibition counterscreen. 12% of 300,000 active; in the data active means max response mostly above about 13%, no sharp cut-off; inactive means mostly below about 14%; further: read at 38.3 µM for the half of the compounds with a filed dose; 0% is about no effect
Pf growth 96h: Primary qHTS for delayed death inhibitors of the malarial parasite plastid, 96 hour incubation | Potency, µM (series often up to 28.7 µM), for the others: at the top dose activity change, negative = inhibition, most hits filed as inhibitors | AID 504834, 2011 | P. falciparum luciferase reporter growth, 96 h | 6.9% of 320,000 active; further: potency means the concentration at half of the fitted maximal effect; on the % scale 0 is the no-effect control and ±100 the full control effect
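P. falciparum expressing integrated firefly luciferase, in erythrocytes at 2% hematocrit, 0.05% parasitemia, incubated with compounds 96 h at 37 C, 5% CO2. Growth inhibition read as loss of luminescence; two-generation exposure targets delayed-death apicoplast inhibitors.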
Pf growth 48h: Primary qHTS for delayed death inhibitors of the malarial parasite plastid, 48 hour incubation; P. falciparum luciferase growth in erythrocytes, 48 h; Potency, µM (top dose mostly 28.7 µM), without a hit: at the top dose activity change, negative = inhibition, most hits filed as inhibitors; 5.9% of 310,000 active; further: potency means the concentration at half of the fitted maximal effect; on the % scale 0 is the no-effect control and ±100 the full control effect
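Luciferase-expressing parasites in RBCs, 2% Hct / 0.1% parasitemia final; RPMI 1640 + 0.5% Albumax; 37 C, 5% CO2, one generation; luminescence read-out, lower signal = inhibition.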
HCV inh: qHTS Assay for Inhibitors of Hepatitis C Virus (HCV). AID 651820, 2012. 3.4% of 340,000 active. Potency, µM (titrated, usually from 41.8 µM), for the others: at the highest dose activity change, negative = inhibition, most hits filed as inhibitors. Huh7.5.1 HCVcc-Cre infection, luciferase reporter, 44 h; further: potency means the concentration at half of the fitted maximal effect; on the % scale 0 is the no-effect control and ±100 the full control effect
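Whole-lifecycle infectious HCVcc-Cre system; cells 1,000/well, compound then virus (~0.5 moi) added 4 h after plating, 44 h culture. Luciferase read 15 sec following 15 min substrate incubation, room temp.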
Shiga inhibitor: A qHTS for Small Molecule Inhibitors of Shiga Toxin. 9.2% of 290,000 active. AID 2315, 2010. Vero cells, Shiga toxin protein synthesis inhibition reporter. inhibition, % at 38.7 µM; in the data active means inhibition mostly above about 28%, no sharp cut-off; inactive means mostly below about 43%; further: 0% is about no effect
HCMV antiviral: qHTS Assay for inhibitors of the human cytomegalovirus (HCMV); activity change, negative = inhibition, % at 57.5 µM; 4.5% of 410,000 active; HFF cells, HCMV-luciferase reporter, 72 h; hits give low values; in the data active means activity change below about -60%; inconclusive means no clear call, values can overlap the other calls; inactive means above about -39%; further: on the % scale 0 is the no-effect control and ±100 the full control effect
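Luciferase read-out from HCMV-luciferase-infected HFFs (MOI 1 PFU/cell) 72 h post infection at 37C; compounds added after 16 h cell attachment; activity normalized between buffer-only basal and Salinomycin (10uM) inhibitor controls.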
An asterisk follows results filed as active; i = inactive; ? = inconclusive; . = not tested or not shown; [ ] = another dose, or the depositor's remark. This is a sample that favours compounds with a hit; in the whole collection about 21% have one here. Unless noted, the call rests on the fitted dose curve; in most records, active means well fitted inhibition curve with a large enough effect; inconclusive means small, poorly fitted or top-dose-only effect, or another doubt; inactive means no such curve, though single readings can be large or run the other way.

SMILES	CHX counter	Pf growth 96h	Pf growth 48h	HCV inh	Shiga inhibitor	HCMV antiviral
CC(C)(C)NC(=O)COc1ccc(-c2ccccc2)cc1	30*	36%	.	12%	86*	7
CC(C)Oc1ccc(C(=O)Nc2cc(S(=O)(=O)N3CCOCC3)ccc2N2CCOCC2)cc1	.	?	13µM*	?	.	17
CCN(CC(=O)Nc1c(F)cccc1F)C(=O)CNC(=O)c1ccc(C)s1	51*	47%	91%	.	65*	-9
Cc1cccc(CNS(=O)(=O)c2ccc(-c3ccc(=O)[nH]n3)s2)c1	7	53%	3%	16%	-4	12
O=C(NNC(=O)c1ccc([N+](=O)[O-])o1)c1ccccc1	25*	-12%	?	?	52	-92*
COc1cccc(N(C(=O)c2nc3nccc(C)n3n2)c2nc3ccccc3s2)c1	27*	i	140%	-16%	67	55
COc1ccc(C(=O)CN(CCC(=O)O)S(=O)(=O)c2ccc([N+](=O)[O-])cc2)cc1	.	17%	12%	5%	.	-4
COc1cccc(CNC(=O)COCc2cc(-c3ccc4c(c3)OCO4)on2)c1	.	.	.	.	.	6
CN(/N=C/c1ccccc1O)C(=S)c1ccccc1	25*	174%	?	-20%	77	59
Cc1oc2ccc(O)cc2c1C(=O)c1ccc(Br)cc1	.	.	.	-22%	.	-28
COc1cc(-c2nc(-c3ccccc3)c(-c3ccc(Br)cc3)[nH]2)cc(OC)c1O	.	.	.	.	.	3
COc1ccc(-c2nn(-c3ccccc3)cc2/C=N/N=C(N)N)cc1OC	-6	1.9µM*	1.7µM*	?	-5	?
CC(/C=N/N1CCN(Cc2ccccc2)CC1)=C\c1ccccc1	25*	?	28%	-12%	34	-104*
COc1ccc(-c2csc3ncnc(Nc4ccc(O)cc4)c23)cc1	0	17%	?	?	6	?
CN1C(=O)/C(=C/c2cccn2-c2ccc3ccccc3c2)C(=O)NC1=S	14	-9%	-5%	1%	-7	-105*
Cc1ccc(NC(=O)C(=O)NCC(c2cccnc2)N2CCN(c3ccccc3F)CC2)cc1Cl (centres undefined)	.	.	.	.	.	2
O=[N+]([O-])c1ccc(CSc2nc3ccccc3o2)cc1	36*	?	106%	-15%	121*	84
COC(=O)C(Cc1ccc(OC(=O)c2ccc(Cl)cc2)cc1)N1Cc2ccccc2C1=O (centres undefined)	44*	170%	79%	3%	126*	133
Cc1ccc(SCC(=O)NCc2ccco2)cc1	17*	?	?	8%	40	25
Cc1ccc(C)c2[nH]c(=O)c(CCNC(=O)CCc3ccccc3)cc12	2	5%	-5%	0%	5	-76*
CC(C)C1N(c2ccccc2)C(N)=C(C#N)C1(C#N)C#N (centres undefined)	3	16%	?	?	-9	-66*
CCOc1ccccc1-c1nnc2n1N=C(c1cccc(OC)c1)CS2	-6	.	.	.	-10	.
O=c1[nH]c(C2CCN(S(=O)(=O)c3cccc(C(F)(F)F)c3)CC2)nc2c1nnn2Cc1cccc(F)c1	1	?	7.4µM*	-16%	-9	?
O=C(Nc1ccccc1)/C(=C/c1ccccc1)c1ccccc1	-2	4.1µM*	15µM*	?	4	-30
CCOc1ccccc1Nc1nc2ccccc2[nH]1	17*	.	?	?	22	-16
SMILES	CHX counter	Pf growth 96h	Pf growth 48h	HCV inh	Shiga inhibitor	HCMV antiviral
COc1ccc(-c2noc(CCCC(=O)Nc3ccc(C(N)=O)cc3)n2)cc1	-2	?	-2%	-2%	-5	-90*
CCOc1ccc2oc(C(=O)OCC(=O)N(CC(C)C)c3c(N)n(Cc4ccccc4)c(=O)[nH]c3=O)c(C)c2c1	.	.	.	?	.	-25
Cc1cc2c(cc1S(=O)(=O)NCc1ccc(N(C)C)cc1)OCC(=O)N2	4	?	-16%	-11%	8	12
N#Cc1ccc(-c2csc(NNC(=O)c3ccccc3)n2)cc1	1	3.7µM*	12µM*	-19%	-4	-31
C=CCC(CC=C)(CNC(=O)C(=O)Nc1cccc(C(F)(F)F)c1)c1ccccc1	.	.	.	.	.	32
Cc1ccc(C(=O)NNC(=O)c2ccc3ccccc3c2)cc1	.	.	.	-19%	.	17
CCOC(=O)C1CCN(S(=O)(=O)c2ccccc2[N+](=O)[O-])CC1	.	.	.	14%	.	-15
CCC(C(=O)O/N=C(\N)c1ccc(C)cc1)c1ccccc1 (centres undefined)	14	55%	.	8%	21	41
COc1ccc(C=NNC(=O)CCCC(=O)NN=Cc2ccc(OC)c(O)c2)cc1O	.	.	.	1%	.	-69*
O=C(CN1CCCCCCC1)Nc1ccc(Cl)cc1Cl	10	20%	-5%	-8%	-1	-5
COc1ccc(CN(C(=O)c2oc3ccccc3c2C)C2CCS(=O)(=O)C2)cc1OC (centres undefined)	3	7%	?	-3%	11	-17
Cc1ccc(-n2cc(CN3CCNC(=O)CC3)c(-c3cccc(C)c3)n2)cc1	7	-21%	?	0%	27	-33
Cn1cc(C(=O)Nc2ccc3c(c2)CCC3)cn1	56*	141%	103%	-11%	75*	-6
Cc1cc(Cl)ccc1NC(=S)NCC(C)C	1	19%	-19%	-5%	11	-73*
O=C(c1cc2ccccc2c(=O)o1)N1CCCc2ccccc21	17*	?	-15%	-2%	50	-36
CCCCC(O)(CCCC)C(=O)NN(C(=O)OCC)c1ccccc1	1	25%	7%	8%	8	-3
Cc1c(C(=O)OCCOC(C)C)[nH]c2c1C(=O)CC(c1ccco1)C2 (centres undefined)	-3	?	?	?	-15	.
COC(=O)C1=C(C)Nc2nnnn2C1c1ccc(Cl)cc1Cl (centres undefined)	-2	?	4.7µM*	-9%	1	-17
O=c1[nH]c(NCCO)nnc1Cc1ccccc1	10	50%	37%	14%	-9	-12
Nc1nonc1N/N=C/c1c(O)ccc2ccccc12	12	21%	-11%	-7%	24	-1
CCOC(=O)c1[nH]c(C)c(C(=O)NCCc2ccccc2)c1C	.	.	.	.	.	75
O=C(NC12CC3CC(CC(C3)C1)C2)c1ccc(-c2ccc(Cl)cc2)o1	85*	?	44%	?	129*	-24
CCOCCCN(C)C1CCN(C(=O)c2oc3ccccc3c2NC(=O)c2ccc(F)cc2)CC1	-2	?	-16%	?	17	-30

High-throughput results: PubChem, National Center for Advancing Translational Sciences (NCATS)
